# Cruzain Triton: qHTS Assay for Promiscuous and Specific Inhibitors of Cruzain (with detergent); purified cruzain, Z-FR-AMC fluorescence, 0.01% Triton; Cruzipain (Trypanosoma cruzi), P25779; 200,000 tested, 0.43% active; AID 1478, 2009; Potency, µM, for inactives: max response, negative = inhibition, hits mostly inhibitors;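 further: plate controls were neutral wells for no effect and buffer without enzyme for full effect; nearly all actives have a fitted effect of over 40% in size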
# Target sequence (P25779 123-467 limits assumed): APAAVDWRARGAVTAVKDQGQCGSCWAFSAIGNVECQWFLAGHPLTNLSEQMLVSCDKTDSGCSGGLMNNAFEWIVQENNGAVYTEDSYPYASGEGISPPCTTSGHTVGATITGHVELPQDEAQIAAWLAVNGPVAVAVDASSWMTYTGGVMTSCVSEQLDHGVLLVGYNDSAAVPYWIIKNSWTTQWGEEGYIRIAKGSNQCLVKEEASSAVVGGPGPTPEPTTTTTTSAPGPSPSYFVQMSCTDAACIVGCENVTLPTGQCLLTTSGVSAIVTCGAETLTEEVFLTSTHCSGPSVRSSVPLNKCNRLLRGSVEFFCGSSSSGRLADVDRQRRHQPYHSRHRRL
#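 Z-FR-AMC hydrolysis (2 uM substrate) by cruzain (1.5 nM) monitored kinetically at ex 360/em 450 nm after 15 min room-temperature compound exposure; 0.01% Triton X-100, pH 5.5, 5 mM DTT.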
# Cruzain noTriton: qHTS Assay for Promiscuous and Specific Inhibitors of Cruzain (without detergent). Cruzipain (Trypanosoma cruzi), P25779. purified cruzain, Z-FR-AMC fluorescence, no detergent. Potency, µM, for the others: max response, negative = inhibition, usual class: inhibitors. 200,000 tested, 2.3% active. AID 1476, 2009;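 further: plate controls were enzyme without inhibitor for no effect and buffer without enzyme for full effect; nearly all actives have a fitted effect of over 40% in size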
#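 Purified cruzain at 1.5 nM, pre-incubated 15 min with compound at room temperature in 100 mM sodium acetate pH 5.5, 5 mM DTT, 0.00005% Triton X-100. Reaction started with 2 uM Z-FR-AMC; AMC fluorescence increase over 60 s gives rate.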
# Active calls of the source: *; ? = inconclusive; ! = a repeat was not active. This is a sample that favours compounds with a hit; in the whole collection about 2.5% have one here. The call rests on the fitted dose curve; in most records, active means well fitted curve in the direction sought with a large enough effect; inconclusive means small, poorly fitted or top-dose-only effect, or another doubt; inactive means no such curve, though single readings can be large; an effect the other way counts as inactive or inconclusive. Potency means the concentration at half of the fitted maximal effect.
SMILES,Cruzain Triton,Cruzain noTriton
CS(=O)(=O)N1CCN(c2ccccc2NC(=O)c2ccc(-c3ccc(Br)cc3)o2)CC1,-3%,25µM*
O=[N+]([O-])c1ccc(N2N=C(c3ccco3)CC2c2ccccc2)cc1 (stereo unspecified),-7%,13µM*
O=C(COC(=O)C1CC(=O)N(c2nc(-c3ccccc3)cs2)C1)c1ccccc1 (stereo unspecified),-5%,25µM*
Cc1cc(C(=O)CSc2nncs2)c(C)n1-c1ccc2c(c1)OCO2,-7%,?
COc1ccc(CNc2oc(/C=C/c3cc(OC)c(OC)c(OC)c3)nc2C#N)cc1,12%,?
COc1ccccc1CC(=O)Nc1ccc(-c2noc(COc3ccc(Cl)c(C)c3)n2)cc1,4%,25µM*
CCCN(CCC)C(=O)CSc1nnc2cc(C)c3ccccc3n12,-1%,-11%
Cc1ccc(CNC(=O)c2c3c(nc4ccccc24)C(=O)N(C2CCCCC2)C3)cc1,-7%,-7%
CCOC(=O)c1ccc(N2CCN(c3cc(Cl)ccc3C)CC2)c(NC(=O)Nc2ccc(OCC)cc2)c1,0%,-1%
Cc1ccc(C(=O)/C=C\C(=O)c2ccc(C)cc2)cc1,-9%,-21%
Cc1cc(NC(=O)COC(=O)c2cc3c(s2)CCC(C)C3)no1 (stereo unspecified),2%,32µM*
COc1cccc([C@@H]2Oc3ccc(OC)cc3C(=O)[C@H]2OC(=O)NCCc2ccc(OC)c(OC)c2)c1,0%,13%
c1ccc2sc(N3CCN(Cc4ccc5c(c4)OCO5)CC3)nc2c1,0%,3%
COc1ccccc1-c1csc(NC(=O)c2cc(-c3cccs3)nc3ccccc23)n1,-3%,4µM*
Cc1nc2sc(C)c(C)n2c(=O)c1S(=O)(=O)N1CCN(c2ccccc2F)CC1,-3%,6%
CCC1CCCCN1C(=O)Cn1c(=O)oc2cc(S(=O)(=O)N3CCCCC3)ccc21 (stereo unspecified),1%,4%
O=c1c2c3c(sc2ncn1Cc1ccc(F)cc1)CCC3,-2%,7.9µM*
Cc1cc(NC(=O)c2cc(-c3cccc(Cl)c3)on2)no1,5%,20µM*
Cc1ccc(S(=O)(=O)Oc2ccc(N=Nc3ccc(-c4ccc(N=Nc5c(O)ccc6cc(S(=O)(=O)O)cc(S(=O)(=O)O)c56)c(C)c4)cc3C)cc2)cc1,13µM*,?
COc1ccc(CCNc2nc3ccccc3n3nnnc23)cc1OC,0%,0%
CN(C)c1cccc(C(=O)OCc2cc(=O)oc3cc(O)ccc23)c1,-15%,-7%
Cc1ccc(CCNC(=O)CN2C(=O)COc3ccc(S(=O)(=O)N4CCCCCC4)cc32)cc1,-6%,21%
N#Cc1c(OCC(=O)c2ccccc2)nc2c(c1-c1ccco1)CCc1ccccc1-2,14µM*,7.9µM*
Cc1ccc(NC(=O)C2CCCN(c3ncnc4onc(C)c34)C2)cc1Cl (stereo unspecified),7%,3%
O=c1[nH]c(N/N=C/c2ccccc2Br)nnc1-c1ccccc1,-11%,13µM*
SMILES,Cruzain Triton,Cruzain noTriton
CCCCCCOC(=O)C(C#N)c1nc2ccccc2nc1N1CCCCC1 (stereo unspecified),-2%,25µM*
Cc1cccc(N2CCN(C(=O)c3ccc(Cl)c(S(=O)(=O)NCc4ccco4)c3)CC2)c1C,-5%,-11%
CCC(C(=O)Nc1ccc(C(C)=O)cc1)n1c(C)c2cnn(-c3ccccc3)c(=O)c2c1C (stereo unspecified),-8%,?
CCn1c(SCc2ccc(F)cc2Cl)nc(=O)c2c(C(=O)OC)cc(C3CC3)nc21,-4%,11%
O=C(Cn1c(=O)sc2ccccc21)Nc1ccccc1,8%,-12%
CCOC(=O)c1c(NC(=O)Cn2nc([N+](=O)[O-])c(Br)c2C)sc2c1CCC(C)C2 (stereo unspecified),-4%,13µM*
Cc1cc(C)cc(NC(=O)CN(c2cccc(C)c2C)S(=O)(=O)c2ccccc2)c1,-7%,?
Cc1[nH]n(-c2ncc(-c3ccccc3)s2)c(=O)c1C(c1ccc(Br)cc1)C(C#N)C#N (stereo unspecified),?,13µM*
O=C(CSc1nnnn1-c1ccc2c(c1)OCCO2)c1cccc2c1OCCO2,0%,25µM*
CCOC(=O)c1ccc(-c2ccc(C3Nc4ccccc4C(=O)N3O)o2)cc1 (stereo unspecified),-15%,?
CCc1ccc(C2=C/C(=C/c3cccnc3)C(=O)O2)cc1,-10%,3%
CC(=O)NCCC(=O)Nc1sc2c(c1-c1nc3ccccc3[nH]1)CCCC2,-9%,-13%
Cc1cc(Cl)ccc1OCC(=O)N[C@@H](Cc1ccccc1)c1nc2ccccc2[nH]1,0%,-17%
NS(=O)(=O)c1ccc(CCN2C(=O)/C(=C\c3ccc(Cl)cc3)SC2=S)cc1,-2%,25µM*
CCOC(=O)c1c(NC(=O)CS(=O)(=O)c2ccc(Cl)cc2)sc2c1CCCC2,-1%,5%
CCCSc1nc2c(cnn2-c2ccc(C)c(C)c2)c(=O)[nH]1,0%,-22%
Cc1ccc(CNc2ncccc2-c2nc3cc(Cl)ccc3o2)cc1,-12%,10µM*
CCn1c(CN2CCCCC2)nc2cc(NC(=O)COc3ccc(C(C)(C)C)cc3)ccc21,0%,-13%
Cc1ccc2nc(-c3ccc(S(=O)(=O)N4CCOCC4)cc3)cn2c1,-2%,-3%
Cc1ccc(CNC(=O)c2ccc3nc4[nH]c5ccccc5c4nc3c2)cc1,-6%,25µM*
COc1ccc2oc(=O)cc(CN3CCN(c4ccccc4F)CC3)c2c1,1%,-8%
O=C(Oc1ccc2c(-c3ccccc3)cc(=O)oc2c1)c1cccs1,-6%,6.3µM*
COc1ccc(C(=O)NNC(=O)c2cc3cc([N+](=O)[O-])ccc3oc2=O)cc1OC,-1%,1%
CCCn1c(SCC(=O)c2cc(C)n(-c3ccc4c(c3)OCO4)c2C)n[nH]c1=O,-6%,?
Cc1ccc(Nc2sc(C(=O)c3ccccc3)c(N)c2C(=O)NC(C)C)cc1,-3%,9%
SMILES,Cruzain Triton,Cruzain noTriton
COc1ccccc1C(=O)NCC(=O)OC(C)C(=O)NC(=O)NC1CCCCC1 (stereo unspecified),8.9µM*,10µM*
CCn1c(CNC(=O)c2ccc(OC)cc2)nnc1SCC(=O)Nc1ccc(F)cc1,0%,2%
CN(C)S(=O)(=O)c1cccc(C(=O)C2=C3SC=C(c4ccccc4)N3CC2)c1,-4%,25µM*
Cc1ccc(NC(=O)CCCN2C(=O)COc3ccc(C)cc32)c(Cl)c1,-6%,-17%
COc1cccc(C(=O)Nc2nc(-c3nnn(-c4cccc(Cl)c4C)c3C)ns2)c1,-2%,-27%
O=C(COC(=O)/C=C/c1cccs1)Nc1nc(-c2ccccc2)cs1,-5%,?
CCOc1ccccc1-c1noc(CSc2nnc(-c3ccccc3)n2-c2ccc(OC)cc2)n1,-4%,-9%
CC1=NN(c2ccc(S(=O)(=O)O)cc2C)C(=[OH+])[C@H]1N=Nc1cc(S(=O)(=O)O)ccc1C(=O)O.O.[Cr],-9%,-7%
Cc1ccc2ncc(C(=O)c3ccc(C)c(C)c3)c(S(=O)(=O)c3ccc(F)cc3)c2c1,-6%,?
Cc1cccc(-c2noc(-c3ccccc3OCC(=O)Nc3ccccc3[N+](=O)[O-])n2)c1,-4%,-4%
CCOc1ccccc1NC(=O)Cn1c(=O)nc(-c2ccccc2F)c2cc(Cl)ccc21,0%,-2%
O=C(CNC(=O)C1CCCCC1)Nc1ccc(Cl)cc1,2%,-2%
CC(=O)Nc1ccc(S(=O)(=O)N2CCN(c3ccc(C)c(C)c3)CC2)cc1,1%,?
C#C[C@]1(O)CC[C@H]2[C@H]3CCC4=Cc5oncc5C[C@]4(C)[C@@H]3CC[C@]21C,-3%,8%
O=C(N=Nc1c(O)[nH]c2ccc(Br)cc12)c1cc(-c2cccc3ccccc23)n[nH]1,-3%,10µM*
CC1=C(C(=O)Nc2ccccc2C)C(c2ccncc2)n2nc(SCc3ccccc3)nc2N1 (stereo unspecified),0%,-16%
Cc1ccc(-n2nc3c(c2NC(=O)/C=C\c2ccc4c(c2)OCO4)CSC3)cc1,-4%,32µM*
CCCN1CCN(CCCNC(=O)c2cc3c(s2)-c2c(C)cccc2OC3)CC1,18µM*,?
CCc1ccc(NC(=O)C(C)OC(=O)c2ccc(NS(=O)(=O)c3ccc(C)c([N+](=O)[O-])c3)cc2)cc1 (stereo unspecified),-1%,16µM*
CC[C@H]1CC[C@H]2[C@@H]3CC=C4C[C@H](OC(C)=O)[C@@H](N)C[C@@]4(C)[C@H]3CC[C@@]12C,-1%,-5%
